From PubChem BioAssay (NCI)
The panel holds about 83,000 compounds, 20% with a hit somewhere; the sample as a whole holds those more often.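 Values shown are percent growth following 48 h exposure of cells in 96-well plates to a single concentration of compound; below 10 was considered active.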 Unmarked numbers belong to inactive results. Active and inactive are the calls of the source.

tested on: HOP-62 NSCLC; assay: NCI-60 one-dose screen, 48 h (100 = growth as untreated, 0 = no growth, -100 = all killed); conditions: 10 µM unless noted

| SMILES | growth |
| --- | --- |
| O=C(NNC(=S)NCCc1ccccc1)c1ccc(OCc2nc3ccc(Cl)cc3[nH]2)cc1 | 97.4% |
| N#Cc1c(-c2ccc(F)cc2)nc(SCc2ccc(F)cc2)nc1N1CCNCC1 | -65.4% (active) |
| Cc1cc(N=C(N)c2ccccc2)ccc1OCCCCCCCCn1ccnc1 | -14.4% (active) |
| COc1cccc(C(N)=Nc2ccc(OCCCCCCCCn3cncn3)cc2)c1 | 16.2% |

tested on: NCI-H460 lung; assay: as above; conditions: 10 µM unless noted

| SMILES | growth |
| --- | --- |
| COc1cc(C=O)ccc1OC(=O)c1cc(-c2ccc(C)cc2)n(-c2ccc(S(C)(=O)=O)cc2)n1 | 110% |
| N#CC1=C(c2cccs2)Nc2c(c(-c3ccccc3)nn2-c2ccccc2)C12C(=O)Nc1ccccc12 (stereo not given) | 5.58% (active) |
| COc1ccc(/C=C/c2nc3ccccc3c(=O)n2CC(=O)Nc2ccccc2)cc1 | 37% |
| COc1ccc2c(c1)C(=O)N(C)C2C1c2c(cc3c(c2OC)OCO3)CCN1C (stereo not given) | 20.7% |
| Cc1ccc(C(C(=O)NC2CCCCC2)N(Cc2ccccc2Cl)C(=O)c2ccc(CN3CCOCC3)o2)o1 (stereo not given) | 99.9% |
| O=C(NNC(=S)NCCc1ccccc1)c1ccc(OCc2nc3ccc(Cl)cc3[nH]2)cc1 | 82.3% |
| COc1ccc2c(c1)N=c1c-2cc2c(O)[nH]c(=S)n2c1=O | 83.1% |
| Cc1ccc(C2CC(c3ccc(NC(=O)Nc4ccccc4)cc3)=NN2c2ccc(S(C)(=O)=O)cc2)cc1 (stereo not given) | -5.89% (active) |
| COc1ccc(C(=O)NNC(=O)CSc2nc3sc4c(c3c(=O)n2-c2ccc(Cl)cc2)CCCC4)cc1 | 87.2% |
| N#Cc1c(-c2ccc(F)cc2)nc(SCc2ccc(F)cc2)nc1N1CCNCC1 | -85.1% (active) |
| Cc1ccc(C2CC(c3ccc(NC(=O)Nc4ccccc4)cc3)=NN2c2ccc(S(N)(=O)=O)cc2)cc1 (stereo not given) | -86.1% (active) |
| O=c1[nH]c2ccccc2cc1CSc1ccccc1Nc1nccc(-c2ccc3c(c2)OCO3)n1 | 76.7% |
| COc1ccc2c(c1)C(Sc1ccc(F)cc1)c1c(nc(N)c(C#N)c1N)O2 (stereo not given) | 95.7% |
| O=C1c2cccc3c(N4CCN(Cc5ccccc5)CC4)ccc(c23)C(=O)N1c1cccc(-c2nn(-c3ccccc3)cc2-c2nc3ccccc3s2)c1 | 110% |
| CCc1ccccc1NC(=O)N/C(N)=N/c1nc2ccccc2s1 | 39.5% |
| O=C(N/N=C/c1ccoc1)c1[nH]c2ccc(Br)cc2c1-c1ccccc1 | -83.2% (active) |
| COC(=O)c1c(C(=O)OC)c2ccc3c4ccccc4ccc3n2c1C(=O)C(C)Br (stereo not given) | 17.2% |
| COc1cc(CNC(=O)C[C@H](C)CCC=C(C)C)ccc1OCc1cn(-c2ccc(Cl)cc2Cl)nn1 | 75.1% |

| SMILES | growth |
| --- | --- |
| O=CNc1cccc(-n2cnc3cc(-c4ccc(O)cc4)ccc32)c1 | 16.7% |
| O=C(N/N=C/c1occc1Br)c1[nH]c2ccc(Br)cc2c1-c1ccccc1 | -86.2% (active) |
| Cc1[nH]nc2ccc3nc(-c4cnn(CCO)c4)c4c(c3c12)CCCC4 | 26.6% |
| Cc1ccc(C(=O)Nc2cc(-n3ccnc3)cc(C(F)(F)F)c2)cc1-n1cc(-c2cnc3cccnn23)nn1 | 97% |
| Cc1cc(Cl)ccc1NC(=O)Nc1ccc(-c2ccc3c(c2)NC(=O)/C3=C\c2ccc[nH]2)cc1 | 66.8% |
| COc1ccc(NC(=O)NN2C(=O)c3ccccc3N(C)C2c2ccc(OC)cc2)cc1 (stereo not given) | 109% |
| COc1ccc(-c2nc3ccc(-c4nnc(SCC(=O)Nc5ccc(/C(C)=N\O)cc5)o4)cc3[nH]2)cc1 | 59.1% |
| Cc1ccc2c(c1)nc(-c1ccccc1)n2CC(=O)N=Nc1c(O)[nH]c2ccc(Cl)cc12 | -68.9% (active) |
| COc1ccc2c(c1)c(-c1cc(N)n3nc(-c4c[nH]c5ccccc45)cc3n1)cn2C | -69.7% (active) |
| COc1ccccc1/C=C/c1cccc(NC(=S)NCCCCN(C)C)c1 | -74.2% (active) |
| Cc1cccc(C)c1Nc1nnc(-c2c[nH]c3ccccc23)o1 | 99.7% |
| CCOc1ccccc1NC(=O)N/C(N)=N/c1nc2ccccc2s1 | 6.47% (active) |
| N#Cc1ccc(C(=O)NNC(=O)CSc2nc3sc4c(c3c(=O)n2-c2ccc(Cl)cc2)CCCC4)cc1 | 51.8% |
| S=C(Nc1ccc(OCc2nc3ccc(Cl)cc3[nH]2)cc1)NC1CCCCC1 | -21.5% (active) |
| COC(=O)c1c(C(=O)OC)c2c3ccccc3c3ccccc3n2c1C(=O)C(C)(C)C | 80.3% |
| COc1cc(NC(=O)CSc2nnc(-c3ccc(-c4nc5ccc(Cl)cc5[nH]4)cc3)o2)cc(OC)c1OC | 29% |
| O=C1/C(=C/c2cnc(-c3ccccc3)s2)SC(=S)N1Cc1ccc2c(c1)OCO2 | 97.2% |
| CC(=O)c1c2c(c3ccc4c5ccccc5ccc4n13)C(=O)c1ccccc1C2=O | 28% |
